# Assays:
# Assay in all cases: DAPPL (digital affinity profiling via proximity ligation, sequencing); 10 mM Tris-HCl pH 7.5, 50 mM NaCl, 1 mM DTT, 4% glycerol, room temperature, 30 min; GST-TFs on glutathione beads, 16-mer random dsDNA library, 0.1% formaldehyde crosslink after washing; high values mean tight binding
# FLI1 = target: T1, FLI1 (Homo sapiens, UniProt Q01543 1-452); settings: protein: recombinant; tags: N-terminal GST; dsDNA, one strand shown
# T1 sequence: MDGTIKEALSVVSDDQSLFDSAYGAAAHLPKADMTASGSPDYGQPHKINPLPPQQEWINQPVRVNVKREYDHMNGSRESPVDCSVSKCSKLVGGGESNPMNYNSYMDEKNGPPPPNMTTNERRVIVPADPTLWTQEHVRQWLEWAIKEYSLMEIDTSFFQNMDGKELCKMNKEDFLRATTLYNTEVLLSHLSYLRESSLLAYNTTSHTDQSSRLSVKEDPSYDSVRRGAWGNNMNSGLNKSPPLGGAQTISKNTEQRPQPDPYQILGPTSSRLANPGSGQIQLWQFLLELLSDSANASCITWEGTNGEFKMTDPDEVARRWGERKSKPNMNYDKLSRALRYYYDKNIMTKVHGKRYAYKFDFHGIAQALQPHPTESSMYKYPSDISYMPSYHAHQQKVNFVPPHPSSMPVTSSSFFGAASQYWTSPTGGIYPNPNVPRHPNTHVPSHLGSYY
# In short: (§1)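 Binding signal is each hexamer's read frequency for a factor divided by its frequency in the tag-only sample. The factors were GST-fused human transcription factors from yeast, captured on glutathione beads, DNA-barcoded and pooled with that sample. Pools were incubated with 200 nmole of a random double-stranded 16-mer DNA library in Tris/NaCl/DTT/glycerol buffer at room temperature for 30 min, then washed, crosslinked with 0.1% formaldehyde, proximity-ligated with BsaI/T4 ligase (1 h, 37 °C), PCR-amplified and sequenced on an Illumina NextSeq500.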
# ELK1 = target: T2, ELK1 (Homo sapiens, UniProt P19419 1-428); settings: protein: recombinant; tags: N-terminal GST; dsDNA, one strand shown
# T2 sequence: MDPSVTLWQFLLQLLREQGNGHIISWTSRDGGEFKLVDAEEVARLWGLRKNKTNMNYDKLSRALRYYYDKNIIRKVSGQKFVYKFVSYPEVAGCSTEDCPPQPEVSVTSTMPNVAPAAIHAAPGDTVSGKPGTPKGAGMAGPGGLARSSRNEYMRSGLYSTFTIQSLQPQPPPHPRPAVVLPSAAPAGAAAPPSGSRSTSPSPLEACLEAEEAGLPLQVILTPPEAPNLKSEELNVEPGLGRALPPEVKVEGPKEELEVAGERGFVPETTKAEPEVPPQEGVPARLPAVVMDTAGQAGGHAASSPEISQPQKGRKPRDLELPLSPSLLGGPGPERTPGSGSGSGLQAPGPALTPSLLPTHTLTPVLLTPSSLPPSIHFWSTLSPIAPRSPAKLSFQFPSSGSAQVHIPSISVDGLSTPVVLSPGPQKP
# In short: as §1
# GABPA = target: T3, GABPA (Homo sapiens, UniProt Q06546 1-454); settings: protein: recombinant; tags: N-terminal GST; dsDNA, one strand shown
# T3 sequence: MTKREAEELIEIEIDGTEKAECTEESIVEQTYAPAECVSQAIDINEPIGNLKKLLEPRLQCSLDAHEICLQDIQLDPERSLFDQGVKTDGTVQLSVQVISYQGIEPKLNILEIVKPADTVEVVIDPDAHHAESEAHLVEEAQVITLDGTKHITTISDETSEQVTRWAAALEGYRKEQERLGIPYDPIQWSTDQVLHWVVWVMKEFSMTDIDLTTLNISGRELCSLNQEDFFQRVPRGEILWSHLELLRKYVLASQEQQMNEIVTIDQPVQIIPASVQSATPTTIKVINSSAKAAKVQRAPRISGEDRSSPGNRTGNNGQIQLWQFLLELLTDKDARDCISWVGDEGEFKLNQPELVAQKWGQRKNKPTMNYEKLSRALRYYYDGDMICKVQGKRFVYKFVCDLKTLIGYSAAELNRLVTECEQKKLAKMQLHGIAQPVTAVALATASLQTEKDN
# In short: as §1
# ERG = target: T4, ERG (Homo sapiens, UniProt P11308 1-479); settings: protein: recombinant; tags: N-terminal GST; dsDNA, one strand shown
# T4 sequence: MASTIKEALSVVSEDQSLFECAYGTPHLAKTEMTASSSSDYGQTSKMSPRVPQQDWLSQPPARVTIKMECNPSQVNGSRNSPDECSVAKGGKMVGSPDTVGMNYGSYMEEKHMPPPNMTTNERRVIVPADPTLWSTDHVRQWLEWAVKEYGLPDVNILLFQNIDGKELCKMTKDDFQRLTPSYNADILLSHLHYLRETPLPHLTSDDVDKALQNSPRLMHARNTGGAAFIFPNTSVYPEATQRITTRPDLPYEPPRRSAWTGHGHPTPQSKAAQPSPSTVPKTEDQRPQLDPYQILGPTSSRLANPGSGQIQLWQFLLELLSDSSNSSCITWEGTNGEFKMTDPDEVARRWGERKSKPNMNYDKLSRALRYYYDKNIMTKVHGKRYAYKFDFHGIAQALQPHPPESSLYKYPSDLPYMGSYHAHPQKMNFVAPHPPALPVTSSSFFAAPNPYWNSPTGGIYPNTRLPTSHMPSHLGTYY
# In short: as §1
# ELF1 = ELF1 (Homo sapiens, UniProt P32519 1-619); settings: protein: recombinant; tags: N-terminal GST; dsDNA, one strand shown
# ELF1, sequence (P32519 whole entry): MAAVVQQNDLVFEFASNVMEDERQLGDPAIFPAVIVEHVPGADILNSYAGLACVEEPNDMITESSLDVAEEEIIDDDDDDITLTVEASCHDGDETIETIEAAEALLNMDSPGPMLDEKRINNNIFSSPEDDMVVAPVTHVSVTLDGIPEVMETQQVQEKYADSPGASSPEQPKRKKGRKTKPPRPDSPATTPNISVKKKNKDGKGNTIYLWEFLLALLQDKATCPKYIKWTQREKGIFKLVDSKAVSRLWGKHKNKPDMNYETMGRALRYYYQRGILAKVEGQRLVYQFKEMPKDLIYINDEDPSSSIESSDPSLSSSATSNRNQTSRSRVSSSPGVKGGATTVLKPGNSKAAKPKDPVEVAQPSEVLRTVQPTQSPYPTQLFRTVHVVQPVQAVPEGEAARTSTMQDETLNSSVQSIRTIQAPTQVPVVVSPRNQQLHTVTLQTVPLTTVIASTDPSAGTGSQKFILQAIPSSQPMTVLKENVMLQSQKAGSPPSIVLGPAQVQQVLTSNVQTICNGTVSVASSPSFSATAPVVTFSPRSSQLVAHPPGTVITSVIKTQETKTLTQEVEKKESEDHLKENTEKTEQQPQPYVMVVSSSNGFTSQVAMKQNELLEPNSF
# In short: as §1
# EHF = target: T5, EHF (Homo sapiens, UniProt Q9NZC4 1-300); settings: protein: recombinant; tags: N-terminal GST; dsDNA, one strand shown
# T5 sequence: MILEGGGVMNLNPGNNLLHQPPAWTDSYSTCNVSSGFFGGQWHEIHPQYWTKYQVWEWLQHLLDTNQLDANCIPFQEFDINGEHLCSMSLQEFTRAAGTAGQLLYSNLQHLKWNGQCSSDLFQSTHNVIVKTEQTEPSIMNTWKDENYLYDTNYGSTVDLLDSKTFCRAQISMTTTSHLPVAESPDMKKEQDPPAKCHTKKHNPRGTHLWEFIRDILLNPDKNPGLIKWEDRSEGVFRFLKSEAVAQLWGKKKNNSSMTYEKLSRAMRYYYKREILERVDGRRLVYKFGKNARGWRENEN
# In short: as §1
# SPI1 = SPI1 (Homo sapiens, UniProt P17947 1-270); settings: protein: recombinant; tags: N-terminal GST; dsDNA, one strand shown
# In short: as §1
# SPIB = SPIB (Homo sapiens, UniProt Q01892 1-262); settings: protein: recombinant; tags: N-terminal GST; dsDNA, one strand shown
# SPIB, sequence (Q01892 whole entry): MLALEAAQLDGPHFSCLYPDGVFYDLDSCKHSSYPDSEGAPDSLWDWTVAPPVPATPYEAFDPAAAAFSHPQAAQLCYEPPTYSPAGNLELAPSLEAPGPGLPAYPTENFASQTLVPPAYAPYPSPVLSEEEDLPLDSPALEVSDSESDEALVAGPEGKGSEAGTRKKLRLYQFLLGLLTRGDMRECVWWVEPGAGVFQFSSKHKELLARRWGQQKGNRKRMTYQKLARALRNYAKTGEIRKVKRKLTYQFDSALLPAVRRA
# In short: as §1
# ELK3 = target: T6, ELK3 (Homo sapiens, UniProt P41970 1-407); settings: protein: recombinant; tags: N-terminal GST; dsDNA, one strand shown
# T6 sequence: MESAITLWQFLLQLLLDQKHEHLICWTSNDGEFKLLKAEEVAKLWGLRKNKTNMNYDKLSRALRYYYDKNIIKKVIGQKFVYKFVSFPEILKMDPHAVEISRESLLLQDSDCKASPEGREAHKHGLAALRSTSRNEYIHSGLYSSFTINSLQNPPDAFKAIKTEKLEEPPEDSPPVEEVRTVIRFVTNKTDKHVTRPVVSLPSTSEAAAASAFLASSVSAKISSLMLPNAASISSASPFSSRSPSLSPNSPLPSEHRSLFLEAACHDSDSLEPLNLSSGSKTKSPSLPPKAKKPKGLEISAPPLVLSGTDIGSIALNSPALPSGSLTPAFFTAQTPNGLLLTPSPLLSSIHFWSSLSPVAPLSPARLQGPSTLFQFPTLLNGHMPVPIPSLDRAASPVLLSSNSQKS
# In short: as §1
# FEV = target: T7, FEV (Homo sapiens, UniProt Q99581 1-238); settings: protein: recombinant; tags: N-terminal GST; dsDNA, one strand shown
# T7 sequence: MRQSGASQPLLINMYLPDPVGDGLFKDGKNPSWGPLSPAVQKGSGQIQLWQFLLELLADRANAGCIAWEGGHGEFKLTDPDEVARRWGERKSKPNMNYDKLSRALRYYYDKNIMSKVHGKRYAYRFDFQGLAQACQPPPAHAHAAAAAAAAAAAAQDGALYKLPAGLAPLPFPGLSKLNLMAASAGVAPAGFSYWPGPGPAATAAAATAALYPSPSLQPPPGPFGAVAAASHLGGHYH
# In short: as §1
# ETV5 = ETV5 (Homo sapiens, UniProt P41161 1-510); settings: protein: recombinant; tags: N-terminal GST; dsDNA, one strand shown
# ETV5, sequence (P41161 whole entry): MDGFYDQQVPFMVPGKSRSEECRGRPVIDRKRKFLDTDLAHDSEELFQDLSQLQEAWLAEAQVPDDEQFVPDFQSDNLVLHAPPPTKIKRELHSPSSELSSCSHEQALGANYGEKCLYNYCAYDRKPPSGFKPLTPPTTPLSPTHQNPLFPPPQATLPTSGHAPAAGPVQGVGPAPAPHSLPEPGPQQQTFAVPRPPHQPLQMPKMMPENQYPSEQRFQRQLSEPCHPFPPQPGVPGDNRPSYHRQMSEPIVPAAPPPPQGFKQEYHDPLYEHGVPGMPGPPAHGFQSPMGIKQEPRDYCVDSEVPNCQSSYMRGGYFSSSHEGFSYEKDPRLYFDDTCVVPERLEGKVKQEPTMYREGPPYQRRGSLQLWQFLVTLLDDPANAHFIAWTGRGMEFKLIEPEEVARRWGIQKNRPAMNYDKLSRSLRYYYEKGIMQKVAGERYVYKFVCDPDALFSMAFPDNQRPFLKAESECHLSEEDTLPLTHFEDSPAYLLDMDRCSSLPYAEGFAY
# In short: as §1
# HSF1 = HSF1 (Homo sapiens, UniProt Q00613 1-529); settings: protein: recombinant; tags: N-terminal GST; chain copies: 3; dsDNA, one strand shown
# HSF1, sequence (Q00613 whole entry): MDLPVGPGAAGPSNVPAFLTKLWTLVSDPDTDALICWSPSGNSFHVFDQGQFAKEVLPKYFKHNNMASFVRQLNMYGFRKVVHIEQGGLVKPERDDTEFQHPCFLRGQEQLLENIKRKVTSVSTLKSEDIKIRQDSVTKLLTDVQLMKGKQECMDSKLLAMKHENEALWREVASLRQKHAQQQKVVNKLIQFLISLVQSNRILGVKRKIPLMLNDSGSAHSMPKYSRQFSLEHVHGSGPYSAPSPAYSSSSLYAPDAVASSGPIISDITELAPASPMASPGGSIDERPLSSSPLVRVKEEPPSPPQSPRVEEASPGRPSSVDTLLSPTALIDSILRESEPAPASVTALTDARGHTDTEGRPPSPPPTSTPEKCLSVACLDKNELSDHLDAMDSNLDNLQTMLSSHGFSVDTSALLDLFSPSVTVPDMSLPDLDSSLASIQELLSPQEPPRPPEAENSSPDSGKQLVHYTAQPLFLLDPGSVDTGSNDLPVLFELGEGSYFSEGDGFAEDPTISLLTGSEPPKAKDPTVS
# In short: as §1
# SPIC = target: T8, SPIC (Homo sapiens, UniProt Q8N5J4 1-248); settings: protein: recombinant; tags: N-terminal GST; dsDNA, one strand shown
# T8 sequence: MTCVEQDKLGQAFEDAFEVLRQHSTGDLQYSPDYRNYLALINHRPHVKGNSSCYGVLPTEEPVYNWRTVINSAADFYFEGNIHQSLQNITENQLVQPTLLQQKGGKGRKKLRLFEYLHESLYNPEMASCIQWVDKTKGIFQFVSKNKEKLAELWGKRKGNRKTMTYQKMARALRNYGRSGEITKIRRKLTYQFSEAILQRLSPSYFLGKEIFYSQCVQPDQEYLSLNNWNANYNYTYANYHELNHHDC
# In short: as §1
# ELF4 = ELF4 (Homo sapiens, UniProt Q99607 1-663); settings: protein: recombinant; tags: N-terminal GST; dsDNA, one strand shown
# ELF4, sequence (Q99607 whole entry): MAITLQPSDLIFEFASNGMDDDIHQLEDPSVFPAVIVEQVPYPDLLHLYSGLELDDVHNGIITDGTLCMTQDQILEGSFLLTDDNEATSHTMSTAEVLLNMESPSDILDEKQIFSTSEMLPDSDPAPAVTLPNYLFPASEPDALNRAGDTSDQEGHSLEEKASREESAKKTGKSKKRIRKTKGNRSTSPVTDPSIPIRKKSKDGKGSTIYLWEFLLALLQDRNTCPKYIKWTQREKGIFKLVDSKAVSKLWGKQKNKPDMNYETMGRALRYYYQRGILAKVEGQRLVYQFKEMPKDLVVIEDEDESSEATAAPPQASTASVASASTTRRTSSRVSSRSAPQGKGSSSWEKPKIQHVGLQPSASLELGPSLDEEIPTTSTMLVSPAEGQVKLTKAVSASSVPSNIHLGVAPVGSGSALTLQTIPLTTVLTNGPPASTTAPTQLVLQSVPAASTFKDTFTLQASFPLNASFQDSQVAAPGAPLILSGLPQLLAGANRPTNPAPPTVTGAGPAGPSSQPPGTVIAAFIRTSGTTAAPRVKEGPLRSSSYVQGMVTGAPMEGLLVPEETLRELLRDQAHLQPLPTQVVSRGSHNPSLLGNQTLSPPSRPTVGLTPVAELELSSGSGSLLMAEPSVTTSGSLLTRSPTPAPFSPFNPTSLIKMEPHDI
# In short: as §1
# ELK4 = target: T9, ELK4 (Homo sapiens, UniProt P28324-2 1-405); settings: protein: recombinant; tags: N-terminal GST; dsDNA, one strand shown
# T9 sequence: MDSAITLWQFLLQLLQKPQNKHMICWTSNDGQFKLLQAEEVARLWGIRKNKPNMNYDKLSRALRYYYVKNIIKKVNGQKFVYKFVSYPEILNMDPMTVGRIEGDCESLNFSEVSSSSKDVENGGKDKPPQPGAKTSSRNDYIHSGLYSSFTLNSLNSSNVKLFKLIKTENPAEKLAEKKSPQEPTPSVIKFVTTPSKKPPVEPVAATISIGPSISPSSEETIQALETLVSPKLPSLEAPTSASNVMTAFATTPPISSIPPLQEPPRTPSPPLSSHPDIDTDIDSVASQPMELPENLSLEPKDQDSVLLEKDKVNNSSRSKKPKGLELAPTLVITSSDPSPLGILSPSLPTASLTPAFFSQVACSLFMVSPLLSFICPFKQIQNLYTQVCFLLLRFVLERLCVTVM
# In short: as §1
# ETV2 = target: T10, ETV2 (Homo sapiens, UniProt O00321 1-342); settings: protein: recombinant; tags: N-terminal GST; dsDNA, one strand shown
# T10 sequence: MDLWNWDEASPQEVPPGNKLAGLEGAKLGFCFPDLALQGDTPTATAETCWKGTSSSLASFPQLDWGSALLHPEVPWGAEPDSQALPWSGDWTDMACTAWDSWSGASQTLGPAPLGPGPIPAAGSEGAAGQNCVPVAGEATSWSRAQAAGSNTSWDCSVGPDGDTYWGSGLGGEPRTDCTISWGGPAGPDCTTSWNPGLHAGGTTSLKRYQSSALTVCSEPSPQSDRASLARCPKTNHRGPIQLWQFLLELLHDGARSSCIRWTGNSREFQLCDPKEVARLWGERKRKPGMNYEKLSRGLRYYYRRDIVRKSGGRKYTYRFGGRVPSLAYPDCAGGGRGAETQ
# In short: as §1
# ELF3 = target: T11, ELF3 (Homo sapiens, UniProt P78545 1-371); settings: protein: recombinant; tags: N-terminal GST; dsDNA, one strand shown
# T11 sequence: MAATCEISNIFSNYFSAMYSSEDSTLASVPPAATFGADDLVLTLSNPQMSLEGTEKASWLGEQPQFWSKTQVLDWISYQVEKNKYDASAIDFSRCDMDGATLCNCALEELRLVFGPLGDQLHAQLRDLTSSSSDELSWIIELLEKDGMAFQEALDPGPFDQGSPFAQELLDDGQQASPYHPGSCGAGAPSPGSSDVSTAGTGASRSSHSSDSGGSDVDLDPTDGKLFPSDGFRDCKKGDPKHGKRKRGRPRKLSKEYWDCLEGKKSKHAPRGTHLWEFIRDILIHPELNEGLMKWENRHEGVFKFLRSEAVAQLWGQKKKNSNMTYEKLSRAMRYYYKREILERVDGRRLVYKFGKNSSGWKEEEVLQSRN
# In short: as §1
# CRX = CRX (Homo sapiens, UniProt O43186 1-299); settings: protein: recombinant; tags: N-terminal GST; dsDNA, one strand shown
# CRX, sequence (O43186 whole entry): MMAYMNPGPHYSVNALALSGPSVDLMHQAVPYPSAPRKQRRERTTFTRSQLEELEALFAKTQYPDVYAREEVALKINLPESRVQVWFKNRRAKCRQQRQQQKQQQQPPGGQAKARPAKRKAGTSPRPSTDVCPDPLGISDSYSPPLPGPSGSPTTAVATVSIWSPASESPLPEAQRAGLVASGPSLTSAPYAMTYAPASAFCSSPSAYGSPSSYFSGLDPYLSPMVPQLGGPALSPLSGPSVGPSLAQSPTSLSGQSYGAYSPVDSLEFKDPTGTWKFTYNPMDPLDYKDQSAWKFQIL
# In short: as §1
# ETV1 = ETV1 (Homo sapiens, UniProt P50549 1-477); settings: protein: recombinant; tags: N-terminal GST; dsDNA, one strand shown
# ETV1, sequence (P50549 whole entry): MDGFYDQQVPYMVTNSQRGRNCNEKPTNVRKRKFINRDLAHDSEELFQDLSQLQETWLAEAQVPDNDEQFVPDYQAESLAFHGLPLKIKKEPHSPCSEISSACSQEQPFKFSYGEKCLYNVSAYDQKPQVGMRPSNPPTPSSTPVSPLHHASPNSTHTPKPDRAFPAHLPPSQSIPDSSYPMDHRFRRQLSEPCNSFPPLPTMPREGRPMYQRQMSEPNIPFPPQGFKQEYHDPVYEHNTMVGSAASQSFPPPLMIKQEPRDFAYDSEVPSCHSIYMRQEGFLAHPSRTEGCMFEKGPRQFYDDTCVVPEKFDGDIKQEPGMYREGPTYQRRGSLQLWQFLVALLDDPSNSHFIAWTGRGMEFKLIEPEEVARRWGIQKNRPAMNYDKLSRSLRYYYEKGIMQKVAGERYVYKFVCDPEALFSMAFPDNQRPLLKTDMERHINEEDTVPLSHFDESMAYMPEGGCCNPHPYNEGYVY
# In short: as §1
sequence,measurement,setting,value
ATCTAC,binding signal,FLI1,"1.2 fold enrichment (6-mer frequency, TF over GST control)"
same,binding signal,ELK1,"1.38 fold enrichment (6-mer frequency, TF over GST control)"
same,binding signal,GABPA,"1.22 fold enrichment (6-mer frequency, TF over GST control)"
same,binding signal,ERG,"1.2 fold enrichment (6-mer frequency, TF over GST control)"
same,binding signal,ELF1,"1.34 fold enrichment (6-mer frequency, TF over GST control)"
same,binding signal,EHF,"1.25 fold enrichment (6-mer frequency, TF over GST control)"
same,binding signal,SPI1,"1.34 fold enrichment (6-mer frequency, TF over GST control)"
same,binding signal,SPIB,"1.35 fold enrichment (6-mer frequency, TF over GST control)"
same,binding signal,ELK3,"1.27 fold enrichment (6-mer frequency, TF over GST control)"
same,binding signal,FEV,"1.33 fold enrichment (6-mer frequency, TF over GST control)"
same,binding signal,ETV5,"1.25 fold enrichment (6-mer frequency, TF over GST control)"
same,binding signal,HSF1,"1.43 fold enrichment (6-mer frequency, TF over GST control)"
same,binding signal,SPIC,"1.34 fold enrichment (6-mer frequency, TF over GST control)"
same,binding signal,ELF4,"1.27 fold enrichment (6-mer frequency, TF over GST control)"
same,binding signal,ELK4,"1.11 fold enrichment (6-mer frequency, TF over GST control)"
same,binding signal,ETV2,"1.29 fold enrichment (6-mer frequency, TF over GST control)"
same,binding signal,ELF3,"1.33 fold enrichment (6-mer frequency, TF over GST control)"
same,binding signal,CRX,"1.5 fold enrichment (6-mer frequency, TF over GST control)"
same,binding signal,ETV1,"1.26 fold enrichment (6-mer frequency, TF over GST control)"

# — PMC7862700, “An all-to-all approach to the identification of sequence-specific readers for epigenetic DNA modifications on cytosine”
